Compound activity: PubChem BioAssay, several laboratories
Shown are actives, neighbours in structure and some others; about 3.1% of the full set was active somewhere.
FadD28 binding – M. tuberculosis FadD28 bisubstrate binding inhibition. FadD28 bisubstrate probe binding, fluorescence polarization. inhibition, % at 12.5 µM. 360,000 tested, 0.22% active; in the data active = inhibition above about 8.5%, passing the limit was not always enough
SARS 3CLpro inh – SARS-CoV 3CLpro protease inhibition | AID 1706 | P0C6X7 | 290,000 tested, 0.14% active | recombinant SARS-CoV 3CLpro, quenched FRET peptide cleavage | inhibition, % at 6 µM; in the data active = inhibition above about 12%
GDH-TPI counter – GDH-TPI coupled enzyme inhibition counter-screen; GDH-TPI coupled enzyme counterscreen, NADH absorbance; inhibition, % at 4.8 µM; 360,000 tested, 1.2% active; AID 588335; in the data active = inhibition above about 30%
FBA Mtb inh – inhibits M. tuberculosis FBA enzyme; inhibition, % at 1 µM; P9WQA3; 360,000 tested, 2.3% active; purified M. tuberculosis FBA, fluorescence read-out; in the data active = inhibition above about 27%
Target sequence (P9WQA3 whole entry, looked up): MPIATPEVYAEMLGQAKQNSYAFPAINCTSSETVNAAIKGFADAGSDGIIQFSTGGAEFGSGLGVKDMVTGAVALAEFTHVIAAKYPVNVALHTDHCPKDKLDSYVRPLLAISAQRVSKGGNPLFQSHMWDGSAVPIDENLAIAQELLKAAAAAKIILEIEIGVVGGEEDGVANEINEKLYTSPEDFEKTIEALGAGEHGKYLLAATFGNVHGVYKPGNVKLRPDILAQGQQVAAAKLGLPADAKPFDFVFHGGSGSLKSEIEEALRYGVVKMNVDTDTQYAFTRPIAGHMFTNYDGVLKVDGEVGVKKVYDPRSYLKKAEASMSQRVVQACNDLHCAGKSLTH
Mtb BioA inh – BioA (M. tuberculosis) enzyme inhibition; purified M. tuberculosis BioA enzyme, plate reader; inhibition, % at 9.99 µM; 360,000 tested, 0.096% active; in the data active = inhibition above about 40%
Each line names hits and unclear results; the compound was inactive in the other large screens.

O=C(C[C@H]1CC[C@@H]2[C@H](COC[C@H](O)CN2C(=O)c2ccc(F)cc2)O1)NCCCN1CCOCC1	none (no result: FadD28 binding, SARS 3CLpro inh, GDH-TPI counter, FBA Mtb inh)
CC(C)CCn1c(N)c(S(=O)(=O)c2cccs2)c2nc3ccccc3nc21	FBA Mtb inh 116
COc1ccccc1-c1ccc2n(c1=O)C[C@@H]1[C@@H](CO)[C@H](C(=O)N(C)C)N[C@H]21	none (no result: FadD28 binding, SARS 3CLpro inh, GDH-TPI counter, FBA Mtb inh)
CC(C)C#Cc1ccc([C@H]2[C@H]3CN(C(=O)c4ccc5c(c4)OCO5)CCCCN3[C@H]2CO)cc1	none (no result: FadD28 binding, SARS 3CLpro inh, GDH-TPI counter, FBA Mtb inh)
COc1ccc(/C=C2\SC(=O)N(CCC(=O)N(C)C3CCS(=O)(=O)C3)C2=O)cc1 (configuration not stated)	none
CCN(CC)Cc1c(O)c(Cl)cc2c3c(c(=O)oc12)CCCC3	FBA Mtb inh active
Cc1ccc2nc3nc(NCC4CCCO4)c(C(=O)NC4CCCC4)cc3c(=O)n2c1 (configuration not stated)	FBA Mtb inh 151
C[C@@H]1CCCCO[C@H](CN(C)C(=O)Nc2ccccc2)[C@H](C)CN([C@@H](C)CO)C(=O)c2cc(NC(=O)c3ccccc3)ccc2O1	none (no result: FadD28 binding, SARS 3CLpro inh, GDH-TPI counter, FBA Mtb inh)
N#CC(C#N)=C1CCCc2sccc21	GDH-TPI counter 33 (no result: SARS 3CLpro inh)
COc1cc(/C=C2\SC(=O)N(CCNC(=O)c3c(C)noc3C)C2=O)cc(OC)c1OC	GDH-TPI counter 31 (no result: SARS 3CLpro inh, Mtb BioA inh)
O=C(N[C@@H]1CC[C@H](CCNS(=O)(=O)c2cccc(Cl)c2)O[C@@H]1CO)c1ccc(F)cc1	none (no result: FadD28 binding, SARS 3CLpro inh, GDH-TPI counter, FBA Mtb inh)
NS(=O)(=O)c1ccc(NC(=O)COC(=O)/C(=C/c2cccs2)c2cccs2)cc1	GDH-TPI counter 42
Cc1ccc(-c2nnc(NC(=O)c3ccco3)s2)cc1	none
CC1(C)Nc2ccccc2C(=O)N1c1ccccc1	FBA Mtb inh 115
CN1C(=O)C(=Cc2ccc(N3CCCCCC3)cc2)C(=O)N(C)C1=O	GDH-TPI counter 54
O=C(NCCN1C(=O)S/C(=C\c2ccc(OC(F)F)cc2)C1=O)C1=COCCO1	GDH-TPI counter 41 (no result: SARS 3CLpro inh, Mtb BioA inh)
Cc1ccnc(NS(=O)(=O)c2ccc(NC(=O)c3ccc([N+](=O)[O-])s3)cc2)n1	none (no result: Mtb BioA inh)
CC(C)CC#Cc1cnc2c(c1)C(=O)N([C@@H](C)CO)C[C@@H](C)[C@@H](CN(C)C(=O)Cc1cccnc1)O2	none (no result: FadD28 binding, SARS 3CLpro inh, GDH-TPI counter, FBA Mtb inh)
O=C(C[C@H]1CC[C@@H]2[C@H](COC[C@H](O)CN2CC2CCCCC2)O1)NCc1ccc(Cl)cc1	none (no result: FadD28 binding, SARS 3CLpro inh, GDH-TPI counter, FBA Mtb inh)
CC(=O)c1cccc(NC(=O)c2cnn3ccccc23)c1	none
C=CCn1cc(CN2CCC(C(=O)Nc3ccc(Oc4cccnc4)cc3)CC2)c(C)n1	FadD28 binding 16
COc1cccc(-c2ccc3c(c2)O[C@H](CN(C)Cc2cncnc2)[C@H](C)CN([C@H](C)CO)S3(=O)=O)c1	none (no result: FadD28 binding, SARS 3CLpro inh, GDH-TPI counter, FBA Mtb inh)
COc1ccc(/C=C/C(=O)NC(=S)NNC(=O)Cc2cccs2)cc1OC	GDH-TPI counter 38
N/C(=N\N=C\c1ccc(O)cc1O)N[N+](=O)[O-]	GDH-TPI counter 36
CCOc1cc(Br)cc(C(c2c(C(=O)O)[nH]c3ccccc23)c2c(C(=O)O)[nH]c3ccccc23)c1O	FadD28 binding 33
C(=N\n1cnnc1)/c1ccc(N2CCOCC2)s1	none
CNC[C@@H]1OCCCC[C@H](C)Oc2ccc(NS(=O)(=O)c3c(C)noc3C)cc2C(=O)N([C@@H](C)CO)C[C@H]1C	none (no result: FadD28 binding, SARS 3CLpro inh, GDH-TPI counter, FBA Mtb inh)
COc1ccc(/C=N/n2c(=O)[nH]c3c([nH]c4ccc(F)cc43)c2=O)cc1CN1CCCCC1	FBA Mtb inh 82
C[C@@H]1CN([C@H](C)CO)C(=O)c2cc(C#CC3(O)CCCC3)cnc2O[C@@H]1CN(C)C(=O)C1CCC1	none (no result: FadD28 binding, SARS 3CLpro inh, GDH-TPI counter, FBA Mtb inh)
Cc1noc(C)c1S(=O)(=O)Nc1ccc2c(c1)C(=O)N([C@@H](C)CO)C[C@H](C)[C@@H](CN(C)Cc1ccncc1)OCCCC[C@H](C)O2	none (no result: FadD28 binding, SARS 3CLpro inh, GDH-TPI counter, FBA Mtb inh)
COc1ccc(-c2cc3ncnc(Cl)c3s2)cc1	FBA Mtb inh active
CN(C)c1nc2c(c(=O)n(C)c(=O)n2C)n1Cc1ccccc1	none
c1ccc2c(N3CCCCC3)nc(N3CCOCC3)nc2c1	none (no result: Mtb BioA inh)
O=c1[nH]ncc(N/N=C\c2ccncc2)c1Cl	GDH-TPI counter 44
Cc1ccc(-c2ccc(/C=N/n3cnnc3)o2)cc1Cl	GDH-TPI counter 36
NS(=O)(=O)c1ccc(N2N=C(c3ccccc3)CC2c2cccc(F)c2)cc1 (configuration not stated)	FBA Mtb inh active
CO[C@@H]1CN(C)C(=O)c2ccc(NC(=O)Nc3c(C)noc3C)cc2OC[C@@H](C)N(CC2CC2)C[C@H]1C	none (no result: FadD28 binding, SARS 3CLpro inh, GDH-TPI counter, FBA Mtb inh)
Nc1ccc(-c2nc3ccc(N)cc3s2)cc1	GDH-TPI counter 47, FBA Mtb inh active
COc1ccc2cc(C(=O)NCc3ccccc3)c(=Nc3ccc(C(=O)O)cc3)oc2c1	none (no result: Mtb BioA inh)
CCNC(=O)Nc1ccc2c(c1)C(=O)N(C)[C@H]1CC[C@@H](CC(=O)NCC3CC3)O[C@H]1CO2	none (no result: FadD28 binding, SARS 3CLpro inh, GDH-TPI counter, FBA Mtb inh)
O=C(Nc1ccc(Cl)cc1)N[C@@H]1CC[C@H](CCn2cc(Cc3ccccc3)nn2)O[C@@H]1CO	none (no result: FadD28 binding, SARS 3CLpro inh, GDH-TPI counter, FBA Mtb inh)
COCCn1c(C)cc(/C=C(\C#N)C(=O)OC(C)C(=O)Nc2ccc(NC(C)=O)cc2)c1C (configuration not stated)	GDH-TPI counter 39 (no result: SARS 3CLpro inh)
CCN(C[C@H]1[C@H](c2ccccc2)[C@@H](CO)N1C(C)=O)C(=O)NC(C)C	none (no result: FadD28 binding, SARS 3CLpro inh, GDH-TPI counter, FBA Mtb inh)
Cc1ccc(-n2c(=O)c(C#N)cc3c(=O)n4ccccc4nc32)cc1	FBA Mtb inh 149 (no result: Mtb BioA inh)
O=C(N/N=C/c1cc([N+](=O)[O-])ccc1O)c1ccc2c(c1)OCCO2	GDH-TPI counter 32
O=C(O)C1CCN(C(=O)COc2ccc3c(c2)oc(=O)c2ccccc23)CC1	FBA Mtb inh 138
O=C(NCCNc1ccnc2cc(Cl)ccc12)c1ccccc1F	GDH-TPI counter 43
ClCCN(CCCl)c1ccc(C=NNc2ncccn2)cc1	GDH-TPI counter 57 (no result: SARS 3CLpro inh)
COCCn1c(C)cc(/C=C2\NC(=S)N(C)C2=O)c1C	GDH-TPI counter 36 (no result: Mtb BioA inh)
CCc1cc(=O)oc2c(C)c(OC(C)C(=O)NC3CC(C)(C)NC(C)(C)C3)ccc12 (configuration not stated)	none
CN(C)C(=O)C[C@H]1CC[C@@H](NC(=O)NC2CCCCC2)[C@H](CO)O1	none (no result: FadD28 binding, SARS 3CLpro inh, GDH-TPI counter, FBA Mtb inh)
CN(C)Cc1c(O)c(Cl)cc2c3c(c(=O)oc12)CCCC3	FBA Mtb inh active
C[C@@H]1CN([C@@H](C)CO)C(=O)Cc2cc(NC(=O)C3CC3)ccc2O[C@H]1CN(C)Cc1ccc(C(=O)O)cc1	none (no result: FadD28 binding, SARS 3CLpro inh, GDH-TPI counter, FBA Mtb inh)
CCn1c(C)csc1=NC(=O)c1ccccc1O	GDH-TPI counter 37
CCC(C)n1c(=N)c(C#N)cc2c(=O)n3ccccc3nc21 (configuration not stated)	none
CCCC(=O)Nc1nnc(S(=O)(=O)N(C)Cc2ccco2)s1	none
COc1ccc(-n2c(/C=C(\C)O)nc(=O)c3c(C)cc(C)nc32)cc1	GDH-TPI counter 59
CN1[C@@H]2c3ccc(C4=CCCCC4)c(=O)n3C[C@H]1[C@H](CO)[C@H]2C(=O)NCc1cccc(F)c1	none (no result: FadD28 binding, SARS 3CLpro inh, GDH-TPI counter, FBA Mtb inh)
COc1ccc(/C=C/C(=O)NNc2cc(=O)n(C)c(=O)n2C)cc1OC	GDH-TPI counter 34 (no result: Mtb BioA inh)
CC(C)NC(=O)N(C)C[C@@H]1Oc2cc(C#Cc3ccccn3)ccc2S(=O)(=O)N([C@@H](C)CO)C[C@@H]1C	none (no result: FadD28 binding, SARS 3CLpro inh, GDH-TPI counter, FBA Mtb inh)
CC1(C)CC(=O)c2sc(NS(=O)(=O)Cc3ccccc3)nc2C1	GDH-TPI counter 50
